Columns and labels:
Test in all cases: PBM binding z-score (relative to random genomic background probes); higher = stronger binding; sequences stand for … in GC…GCGATTGACAGCGTAGAATGAAGG
[1] = test system: FXR:RXRa (NR concentration 270 nM, RXRa partner concentration 90 nM)
How it was run: (§1)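 Antibodies against each partner of ligand-free nuclear receptor dimers (one per run) detected binding on custom Agilent 4×180K protein-binding microarrays after 1 h incubation. The double-stranded probes had 34-nt variable regions carrying direct-repeat seeds, single-nucleotide variants, half-site ablations and random human genomic background sequences. Binding z-scores, from regression-normalized fluorescence, use the random background probes as reference.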

[2] = test system: LXRa:RXRa (NR concentration 270 nM, RXRa partner concentration 90 nM)
How it was run: as §1

[3] = test system: LXRa homodimer (NR concentration 270 nM)
How it was run: as §1

[4] = test system: LXRb:RXRa (NR concentration 270 nM, RXRa partner concentration 90 nM)
How it was run: as §1

[5] = test system: LXRb homodimer (NR concentration 270 nM)
How it was run: as §1

[6] = test system: PPARa:RXRa (NR concentration 270 nM, RXRa partner concentration 90 nM)
How it was run: as §1

[7] = test system: PPARg:RXRa (NR concentration 180 nM, RXRa partner concentration 90 nM)
How it was run: as §1

[8] = test system: PPARg:RXRa 270nM:90nM, anti-RXR (NR concentration 270 nM, RXRa partner concentration 90 nM)
How it was run: as §1

[9] = test system: PPARg:RXRa 30nM:10nM, anti-RXR (NR concentration 30 nM, RXRa partner concentration 10 nM)
How it was run: as §1

[10] = test system: PPARg:RXRa 90nM:30nM, anti-RXR (NR concentration 90 nM, RXRa partner concentration 30 nM)
How it was run: as §1

[11] = test system: PPARg:RXRa DBDmut IVT, anti-RXR (DBD mutation: RXRa K156A/R161A, NR concentration 270 nM, RXRa partner concentration 90 nM)
How it was run: as §1

[12] = test system: PPARg:RXRa IVT, anti-PPARg (NR concentration 270 nM, RXRa partner concentration 90 nM)
How it was run: as §1

[13] = test system: PPARg DBDmut:RXRa IVT, anti-PPARg (DBD mutation: PPARg1 K132A/R137A, NR concentration 270 nM, RXRa partner concentration 90 nM)
How it was run: as §1

[14] = test system: PPARg DBDmut IVT, anti-PPARg (DBD mutation: PPARg1 K132A/R137A, NR concentration 270 nM)
How it was run: as §1

[15] = test system: PPARg homodimer (NR concentration 180 nM)
How it was run: as §1

[16] = test system: PXR:RXRa (NR concentration 270 nM, RXRa partner concentration 90 nM)
How it was run: as §1

[17] = test system: PXR homodimer (NR concentration 270 nM)
How it was run: as §1

[18] = test system: RARa:RXR (NR concentration 270 nM, RXRa partner concentration 90 nM)
How it was run: as §1

[19] = test system: RARa homodimer (NR concentration 270 nM)
How it was run: as §1

[20] = test system: RARb:RXRa (NR concentration 270 nM, RXRa partner concentration 90 nM)
How it was run: as §1

Sequence | PBM binding z-score [1] | PBM binding z-score [2] | PBM binding z-score [3] | PBM binding z-score [4] | PBM binding z-score [5] | PBM binding z-score [6] | PBM binding z-score [7] | PBM binding z-score [8] | PBM binding z-score [9] | PBM binding z-score [10] | PBM binding z-score [11] | PBM binding z-score [12] | PBM binding z-score [13] | PBM binding z-score [14] | PBM binding z-score [15] | PBM binding z-score [16] | PBM binding z-score [17] | PBM binding z-score [18] | PBM binding z-score [19] | PBM binding z-score [20]
CCTGCTAGGTCAATGGTCAGCAAAAGCAGCTCGC | 2.97 | 2.15 | 0.13 | 1.33 | -0.077 | 3.32 | 4.8 | 5.15 | 2.5 | 4.66 | 4.13 | 3.94 | -0.42 | -0.782 | 0.701 | 0.88 | -0.358 | 1.49 | -0.178 | 3.86
CCTACTGGGCCATCAGGTCATTGAGATCAACGTT | 1.65 | 1.44 | 1.22 | 1.45 | -0.336 | 2.93 | 3.04 | 3.58 | 1.41 | 3.12 | 4.42 | 4.78 | 0.317 | 0.581 | 1.13 | 2.08 | 2.14 | 2.31 | -0.158 | 2.22
CGTCCAAGGTCAAGGTCGGTGAAAGAGACTCGAA | 7.27 | 5.92 | 0.458 | 4.22 | 0.00899 | 5.85 | 5.34 | 5.83 | 2.16 | 4.39 | 3.16 | 4.02 | -0.058 | -0.563 | 2.86 | 4.31 | 0.887 | 5.05 | 0.962 | 5.34
ATAATGAGGTTAAGATCAGGGAAACAGAATACAT | 2.39 | 2.59 | 0.379 | 2.15 | 0.727 | 3.79 | 3.01 | 2.48 | 1.48 | 2.19 | 3.08 | 3.32 | 1.83 | 1.92 | 1.15 | 1.31 | 0.654 | 2.22 | 0.709 | 2.22
CGTCCAAGGTCTTAGGAGGTCAGTGAAGACAGAT | 1.69 | 3.12 | 0.984 | 2.03 | -0.404 | 2.28 | 0.427 | 1.06 | 0.0477 | 0.43 | 0.587 | 1.31 | -0.3 | -0.454 | 1.17 | 3.07 | 0.796 | 2.15 | -0.152 | 2.46
ACTATTAGTTGAGACGAGGGGAACCGATAGGTTG | 0.227 | -0.0882 | -0.278 | -0.282 | 0.604 | -0.0604 | 0.569 | -0.00558 | 0.211 | 0.143 | 0.452 | 0.325 | 0.853 | 0.931 | -0.148 | -0.0512 | 0.29 | -0.00202 | 0.237 | 0.18
ATACCAAGGTGATCGTGAGGTCGTTGCTACTAAC | 1.95 | 1.3 | 0.422 | 1.19 | 0.0744 | 1.65 | 0.201 | 0.438 | -0.28 | 0.185 | 0.566 | 1.52 | 0.602 | 0.38 | 0.741 | 3.18 | 1.05 | 1.91 | 0.0838 | 1.5

Source: the supplement of paper PMC6555819
